Experimental data reported in PubChem BioAssay (EPA / NIEHS).
Active and inactive are the calls of the source. How the source made its calls: active means hit-call score of the fitted dose curve at least 0.9, where 1 is the maximum; inactive means score below 0.9.

Assay: ATG_CRE_CIS: Attagene CIS-FACTORIAL HepG2 Assay for human cAMP Responsive Element (CRE) binding protein 3 (AID 2282926)
Conditions: HepG2 CRE cis-reporter, Attagene multiplexed mRNA; actives raise or lower the signal
Protocol: ATG_CIS is a cell-based, multiplexed-readout assay that uses HepG2, a human liver cell line, with measurements taken at 24 hours after chemical dosing in a 24-well plate.ATG_CRE_CIS is one of 52 assay component(s) measured or calculated from the ATG_CIS assay. It is designed to make measurements of mRNA induction, a form of inducible reporter, as detected with fluorescence intensity signals by Reverse transcription polymerase chain reaction (RT-PCR) and Capillary electrophoresis technology.Data from the assay component ATG_CRE_CIS was analyzed into 1 assay endpoint. This assay endpoint, ATG_CRE_CIS, was analyzed with bidirectional fitting relative to DMSO as the negative control and baseline of activity. Using a type of inducible reporter, measures of mRNA for gain or loss-of-signal activity can be used to understand the reporter gene at the transcription factor-level as they relate to the gene CREB3. Furthermore, this assay endpoint can be referred to as a primary readout, because this assay has produced multiple assay endpoints where this one serves a reporter gene function. To generalize the intended target to other relatable targets, this assay endpoint is annotated to the dna binding intended target family, where the subfamily is basic leucine zipper.
Human liver HepG2 cells are transiently transfected with multiple reporter transcription units (MRTUs) in 6-well plates using FuGene 6 reagent (Roche; 3 ml FuGene/1 mg DNA). The MRTU constructs are regulated by a cis-regulating element (promoter). […] A major difference between the CIS and TRANS system is that in CIS activities of endogenous TFs are measured, whereas the TRANS assay evaluates changes in activities of exogenous, chimeric NR-Gal4 proteins. […] At the end of 24 hour incubation, total RNA was isolated using TriZol reagent (Invitrogen). The isolated RNA is then reverse-transcribed using oligo(dT) primer and Mo-MLV reverse transcriptase (Invitrogen) with DNAse I (Ambion) treatment for 30 min. The one-tenth of the produced cDNA was amplified by PCR using Taq DNA polymerase (Invitrogen) and two reporter sequence-specific primers. The PCR products were fluorescently labeled by primer extension with 6-arboxyfluorescein (6-FAM) 5'-labeled reporter sequence-specific primer (2 min at 95 C, 20 s at 68 C and 10 min at 72 C) and these products were digested with 5U of HpaI (New England Biolabs) for 2h at 37 C. The fragments were purified using Qiaquick PCR columns (Qiagen), analyzed on an ABI 3130xL genetic analyzer (Applied Biosystems) with peak positions identified by using a set of X-rhodamine (ROX)-labeled MapMarker1000 molecular weight standards (BioVentures). The raw capillary electrophoresis data was processed using Attagraph software (Attagene).
For `NC(=O)OCC(COC(N)=O)c1ccccc1`, the outcome was “inactive”.
In the case of `O=C(Nc1cccc(C(F)(F)F)c1)c1cc(Br)cc(Br)c1O`, the AC50 is reported as 100 µM (active).
In the case of `OC1CCCCCCCCCCC1`, the outcome is reported as “inactive”.
With `CCCCC(CC)COC(=O)c1ccccc1` (stereo not given) the outcome was “inactive”.
With `CC(=O)Nc1ccc2c(c1)Cc1cc(NC(C)=O)ccc1-2` the outcome was “inactive”.
For `CCC(C)C=O` (stereo not given), the outcome was “inactive”.
In the case of `CC(C)=CCC/C(C)=C\C#N`, the outcome is reported as “inactive”.
For `C1=Cc2ccccc2C1`, the outcome was “inactive”.
For `O=[N+]([O-])c1ccc(CO)cc1`, the outcome was “inactive”.
In the case of `CN(C)c1ccc(N=Nc2ccccc2C(=O)O)cc1`, the outcome is reported as “inactive”.
In the case of `O=C(c1ccc(O)cc1)c1ccc(O)cc1O`, the outcome is reported as “inactive”.
For `COC(=O)C1=C(C)NC(C)=C(C(=O)OCC(C)C)C1c1ccccc1[N+](=O)[O-]` (stereo not given), the outcome was “inactive”.
In the case of `Cc1c(C)c([N+](=O)[O-])c(C(C)(C)C)c([N+](=O)[O-])c1C`, the outcome is reported as “inactive”.
In the case of `CCOC(=O)N1CCC(=C2c3ccc(Cl)cc3CCc3cccnc32)CC1`, the outcome is reported as “inactive”.
In the case of `N[C@H]1C(O)O[C@H](CO)[C@H](O)[C@@H]1O` (stereo not given in full), the outcome is reported as “inactive”.
For `OC1OCCOC1O` (stereo not given), the outcome was “inactive”.
With `CCOC(F)(F)C(F)(F)C(F)(F)C(F)(F)F` the outcome was “inactive”.
In the case of `C=C1C2CCC(C2)C1(C)C` (stereo not given), the outcome is reported as “inactive”.
In the case of `CC=CC(=O)N(CC)c1ccccc1C`, the outcome is reported as “inactive”.
With `c1cc(N(CC2CO2)CC2CO2)ccc1OCC1CO1` (stereo not given) the AC50 was 12.6 µM (active).
For `N#[N+]c1ccc2c(S(=O)(=O)[O-])cccc2c1O`, the outcome was “inactive”.
For `C=C(C)C(=O)OCC(C)C`, the outcome was “inactive”.
In the case of `CCC(C)(C)C1CCCCC1OC(C)=O` (stereo not given), the outcome is reported as “inactive”.
In the case of `O=c1cc[nH]c(=S)[nH]1`, the outcome is reported as “inactive”.
With `Cc1cc(O)c(Cl)c(C)c1Cl` the outcome was “inactive”.
In the case of `CC(C)C(=O)C(C)C`, the AC50 is reported as 36.9 µM (active).
For `CC(C)(C)c1ccc(OC(=O)c2ccccc2O)cc1`, the outcome was “inactive”.
With `CCCCOCCOC(=O)COc1nc(Cl)c(Cl)cc1Cl` the outcome was “inactive”.
With `Cc1cc(C)c(C)cc1C` the outcome was “inactive”.
With `[Cl][Bi]([Cl])([c]1ccccc1)([c]1ccccc1)[c]1ccccc1` the AC50 was 6.38 µM (active).
In the case of `ON(Cc1ccccc1)Cc1ccccc1`, the outcome is reported as “inactive”.
For `COC(=O)c1ccccc1OC`, the outcome was “inactive”.
In the case of `CCCCC(CC)COCC1CO1` (stereo not given), the outcome is reported as “inactive”.
With `Cc1ccc(OC(=O)CC(C)C)cc1` the outcome was “inactive”.
For `C=CCOc1c(Br)cc(Br)cc1Br`, the outcome was “inactive”.
In the case of `COc1cc(C)ccc1C(C)C`, the outcome is reported as “inactive”.
With `COc1ccc2nc(N)sc2c1` the outcome was “inactive”.
In the case of `COC(=O)/C=C\C(=O)O`, the outcome is reported as “inactive”.
With `Cc1ccc2c(c1)C(=O)c1ccccc1C2=O` the outcome was “inactive”.
With `O=C1CCC(=O)N1Cl` the outcome was “inactive”.
